Reference: PubChem BioAssay AID1863 (Southern Research Specialized Biocontainment Screening …, 2009)
The whole screen tested about 300,000 compounds, of which about 480 (0.16%) were called active.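 Rule for the calls: active = inhibition over 29.93%, a cutoff 3 SD above the screen mean, later confirmed by dose response; inconclusive = inhibition over 29.93% but no dose response follow-up; inactive = inhibition at most 29.93% or unconfirmed.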 Not all results are given here. Potency and affinity values are given separately.

Experiment: inhibitors of PhoP regulon expression, primary screen, Salmonella Typhimurium, GFP reporter (AID 1863);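 note: 0% = low Mg2+ inducing control and 100% = high Mg2+ repressing control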
Conditions: S. Typhimurium PhoP-regulated promoter GFP reporter, 4 h; at 50 µM; active compounds read high

inhibition, inactive:
Cc1ccccc1-c1noc(CCC(=O)NCC2CCCO2)n1 (stereo not given) 6.26%
O=C1OCCC/C1=C\c1ccc2c(c1)OCO2 1.4%
O=C(Cc1nc2ccccc2[nH]1)c1cccc([N+](=O)[O-])c1 -11.1%
CCC(=O)N1C(=O)C2(Nc3ccccc3N2)c2ccccc21 -1.88%
CC(C)(C)c1ccc(NC(=O)COC(=O)c2ccc(NS(=O)(=O)c3ccc(F)c(F)c3)cc2)cc1 1.23%
CCCOc1ccc(Cc2nc(N)nc(N)n2)cc1 20.1%
CCCCOc1ccc(CN(C)c2ncnc(N)n2)cc1 -10.1%
COc1ccc(Cc2c(N)nc(N)nc2N)cc1 2.89%
CC(C)Oc1ccc(Cc2cnc(=S)[nH]c2N)cc1 5.16%
COc1cc(C)c(Cc2cnc(N)nc2N)cc1OC -1.03%
Cc1cc(=O)[nH]c(Cc2ccc(OC(C)C)cc2)n1 10.3%
O=C(Nc1ccc(N2CCOCC2)c(Cl)c1)c1ccc(F)cc1 -2.15%
S=C(NCC1CCCO1)c1ccc(Br)cc1 (stereo not given) 2.88%
CCOC(=O)C1(C)/C(=N/Nc2ccccc2)C(=O)C(=O)N1c1ccccc1 (stereo not given) -7.22%
CCCn1cnnc1CNC(=O)C1CCC(=O)N(CCCc2ccccc2)C1 (stereo not given) 2.57%
CCOC(=O)c1cc(S(=O)(=O)NCC2CCN(Cc3cccc(C)c3)CC2)cn1C 1.53%
O=C(Nc1ccnn1C1CCN(C(=O)c2c(F)cccc2F)CC1)C1CC1 -1.51%
Cc1ncc(CN2CCCC(CCC(=O)NCc3ccc(F)c(F)c3)C2)s1 (stereo not given) -2.44%
Cn1cnc([N+](=O)[O-])c1Oc1ccc2ccccc2c1 16.2%
Cn1cnc([N+](=O)[O-])c1Oc1ccccc1 21.7%
CCCCCCC(C)n1[nH]c(=O)cc1N (stereo not given) 0.2%
Cc1ccc(-c2noc(CN3C(C)CCCC3C)n2)cc1 (stereo not given) 3.05%
Cc1ccc(C(=O)NC2CCCCC2)cc1S(=O)(=O)N1CCCC1 4.45%
CS(=O)(=O)c1ccc(C(=O)NCc2ccccc2F)cc1 -3.92%
CS(=O)(=O)c1ccc(C(=O)NC(Cc2ccccc2)c2ccccc2)cc1 (stereo not given) 4.54%
O=C(O)c1cc(S(=O)(=O)NC(CO)C(O)c2ccc([N+](=O)[O-])cc2)ccc1Br (stereo not given) 8.08%
Cc1ccc(NC(=S)NC(CO)C(O)c2ccc([N+](=O)[O-])cc2)cc1 (stereo not given) 8.17%
Cc1cccc(CN2CCN(Cc3cccc(-n4cccn4)c3)CC2CCO)n1 (stereo not given) -2.39%
O=C1CCN(Cc2ccc(Cl)cc2)N1 -4.83%
CC(=O)c1cccc(S(=O)(=O)Nc2ccc(N3CCOCC3)cc2)c1 -4.4%
NCCCC[C@H]1CN=C(N)N1CCCCC1CCCCC1 11.9%
NC1=NC[C@H](c2ccccc2)N1CC1CCCCC1 -3.43%
CCCCN1C(N)=NC[C@@H]1c1ccccc1 -3.32%
NC1=NC[C@H](Cc2ccc(O)cc2)N1CC1CCCCC1 3.06%
NC1=NC[C@@H](Cc2ccc(O)cc2)N1CC1CCCCC1 -0.19%
CCCCN1C(N)=NC[C@@H]1Cc1ccc(O)cc1 0.58%
NC1=NC[C@@H](Cc2ccc(O)cc2)N1CCC12CC3CC(CC(C3)C1)C2 -0.89%
CCCCN1C(N)=NC[C@H]1Cc1ccc(O)cc1 5.24%
Cc1ccccc1OCC(=O)Nc1ccc(N2CCN(C)CC2)c(Cl)c1 5.97%
COC(=O)c1ccc(OCC(=O)c2ccc(C)c(C)c2)cc1 -11.3%
CCOC(=O)c1c(-c2ccccc2)nc2cc(C)ccn12 -0.32%
Nc1nonc1NN=C1CCCCC1 2.62%
COc1ccc(N(CC(=O)NC2CCCC2)C(=O)c2ccc(C)s2)cc1OC -1.51%
Cc1ccc(S(=O)(=O)N/N=C/c2cccs2)cc1 1.58%
COc1ccc(OC)c(S(=O)(=O)CC(O)CS(=O)(=O)c2ccccc2)c1 (stereo not given) -7.1%
O=C(CC1C(=O)NCCN1CCCc1ccccc1)NCCc1ccccc1F (stereo not given) 5.1%
CN(C)C1=NC[C@H](Cc2ccccc2)N1CCCC1CCCC1 -2.38%
NC1=NC[C@H](Cc2ccccc2)N1CC1CCCCC1 -1.5%
O=C(Oc1ccc(/C=N/NC(=O)c2ccccc2O)cc1)c1ccccc1 -2.42%
Cc1nn(-c2ccccc2)c(N2CCCC2)c1/C=N/NC(=O)c1ccccc1O -4.47%
Cc1ccc(CCNC(=O)C2CCCN(S(=O)(=O)c3c(C)nn(C)c3C)C2)cc1 (stereo not given) -2.59%
Cc1[nH]c2ccccc2c1C(=O)CSC(=S)N1CCCCC1 -9.67%
O=C(Cc1nnc(NC(=O)Nc2ccccc2)s1)Nc1ccccc1 0.5%
Cc1cccc(NC(=S)N2CCC(N(C)CC3CCCO3)CC2)c1 (stereo not given) 2.69%
CCC(C)(C)c1ccc(OCC(=O)N(C)C)c(C(C)(C)CC)c1 -2.72%
CCC(C)(C)c1ccc(OCCCC[n+]2cccc(C)c2)c(C(C)(C)CC)c1 25.6%
Cc1cc[n+](CC[n+]2ccc(C)cc2)cc1 6.23%
Cc1cc(C(C)(C)C)ccc1OCCCCN1CCCC1 -7.85%
Cc1nc2c(ncn2-c2ccccc2)c(=O)n1NC(=O)CN1CCN(C)CC1 4.84%
COc1ccc(CNc2ncccc2[N+](=O)[O-])cc1 2.57%
COC(C(=O)Nc1ccc(Br)cc1F)c1ccccc1 (stereo not given) 4.52%
COc1ccc2[nH]cc(/C=N/NS(=O)(=O)c3ccc(C)cc3)c2c1 -5.48%
NC(=S)N/N=C/c1c[nH]c2ccc(OCc3ccccc3)cc12 1.88%
COc1ccccc1OCC(O)Cn1c(=N)n(Cc2ccccc2)c2ccccc21 (stereo not given) -0.92%
N=c1n(Cc2ccc(Cl)cc2)c2ccccc2n1CC(O)COc1ccccc1 (stereo not given) 3.85%
O=C(NC1CCCCC1)C1COc2ccccc2O1 (stereo not given) 1.35%
Cc1scc(C(=O)N/N=C/c2ccco2)c1C 0.79%
Cc1cc(C(=O)N/N=C/c2ccc([N+](=O)[O-])o2)c(C)o1 -2.92%
CCCC(=O)Nc1ccc(C(=O)N/N=C/c2ccc([N+](=O)[O-])o2)cc1 -16.6%
O=C(N/N=C/c1ccc([N+](=O)[O-])o1)c1ccncc1 3.52%
O=C(N/N=C/C=C/c1ccc([N+](=O)[O-])cc1)c1cccs1 -4.65%
O=C(N/N=C/C=C/c1ccccc1[N+](=O)[O-])c1cccs1 -10.8%
OC1CCN(Cc2ccc(OCc3ccccc3)cc2)CC1 2.08%
O=S(=O)(c1ccc(Br)cc1)N1CCN=C1SCc1cccc(F)c1 -2.02%
Cc1c(C(=O)N(Cc2cccc(Br)c2)C2CCS(=O)(=O)C2)oc2ccc(F)cc12 (stereo not given) 3.11%
O=C(ONC1=NCCCCC1)c1ccc(Cl)cc1 -13.6%
Cc1nn(C)c(=O)n1-c1ccccc1 0.59%
O=C(N/N=C/c1ccccc1[N+](=O)[O-])c1cccs1 -1.95%
O=C(N/N=C\c1ccc(Cl)s1)c1cccs1 -9.8%
O=C(N/N=C\c1cc2c(cc1[N+](=O)[O-])OCO2)c1cccs1 -4.81%
O=C(N/N=C/c1ccc(Br)s1)c1cccs1 0.89%
COc1ccccc1NC(=O)Nc1ccc(Cl)c(S(=O)(=O)Nc2ccccc2OC)c1 -18.5%
CCOc1ccc(CN(CC)C(=O)c2ccc3c(c2)[nH]c(=O)c(=O)n3CC)cc1OC 2.8%
COc1ccccc1CCNC(=O)C1(C)CC1(Cl)Cl (stereo not given) -0.33%
O=C(CN1CCN(Cc2ccccc2)CC1)NCc1ccc(Cl)cc1 3.85%
CCOC(=O)C1CCCN(C(=O)c2ccccc2NC(C)=O)C1 (stereo not given) 8.46%
OCCn1c(CSc2nnc(-c3ccco3)n2-c2ccccc2)nc2ccc(Cl)cc21 8.64%
COc1cccc(-c2nc(=S)c3c(n2CCCO)CCCC3)c1 6.79%
CSc1cccc(NC(=S)N(CCCN2CCCC2)Cc2cccs2)c1 2.61%
CN1/C(=C\C=O)C(C)(C)c2ccccc21 4.13%
CN1\C(=C/C=C/C=C/C=[N+](C)C)C(C)(C)c2ccccc21 -18.9%
O=C(c1ccccc1)c1ccccn1 3.01%
Cc1ccccc1-c1nnc(SCCOc2ccc3c(C)cc(=O)oc3c2)o1 0.64%
Cc1ccc(S(=O)(=O)CC(=O)c2ccc([N+](=O)[O-])cc2)cc1 -7.13%
CCn1cc(C(=O)NN)c(=O)c2cc(F)c(N3CCOCC3)cc21 -6.58%
CCn1cc(C(=O)NCc2ccccn2)c(=O)c2cc(F)c(N3CCN(C)CC3)cc21 17.4%
CCCCCOC(=O)NCC(O)c1ccccc1 (stereo not given) 10.7%
N#CC1=C(N)N(c2ccccc2)C(c2cccc([N+](=O)[O-])c2)C1(C#N)C#N (stereo not given) -7.85%
O=C(Cc1ccccc1)c1c[nH]c(C(=O)NCCCN2CCOCC2)c1 -3.4%
O=C(Nc1ccccc1N1CCOCC1)C1CCN(S(=O)(=O)c2ccc(F)cc2)CC1 -4.59%
